Over roughly 1,800 sequences, “median log2 fold change of GCK-ALFA target abundance (FLAG IP / Myc IP barcode read proportion)” has its median near 0.14; the lowest 2% begin near -0.84. This is one part of a sample in which the lowest values are shown more often than they occur.
T1: TRAF2, Q12933
T1 chain: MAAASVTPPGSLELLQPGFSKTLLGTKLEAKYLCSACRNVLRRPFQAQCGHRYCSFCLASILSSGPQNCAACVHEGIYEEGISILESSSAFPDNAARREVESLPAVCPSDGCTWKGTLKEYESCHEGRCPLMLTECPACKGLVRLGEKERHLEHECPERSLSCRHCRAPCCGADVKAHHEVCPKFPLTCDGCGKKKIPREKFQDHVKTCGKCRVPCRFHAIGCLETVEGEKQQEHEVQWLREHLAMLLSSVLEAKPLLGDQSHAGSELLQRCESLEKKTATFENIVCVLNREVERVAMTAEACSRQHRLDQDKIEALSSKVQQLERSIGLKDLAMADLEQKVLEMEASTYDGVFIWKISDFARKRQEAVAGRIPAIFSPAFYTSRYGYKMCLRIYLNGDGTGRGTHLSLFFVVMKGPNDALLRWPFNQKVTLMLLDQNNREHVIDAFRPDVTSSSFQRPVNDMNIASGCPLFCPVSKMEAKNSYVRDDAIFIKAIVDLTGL

B1: traf2_out_20_38_2029 (protein)
chain: SEEEEEERRLEELIKVANDSYDKYTKKFEKLVAEGKTVEEIAELAKKEVKEKLTAAGLEEEAKELIEDIDRALSSPNALRLIVRILARADALVHQKKINE
B2: traf2_out_3_89_2291 (protein)
chain: SMEKEKKIKEAKERAERYVKGFEKNARRVAKEMLEEGHSLETLRGVLEAARTAIVETFGETLKEEGIDKETRDKILEELKKKLDEIVEEVVEEAKKRREE
B3: traf2_out_11_169_862 (protein)
chain: KEEEFNRKLIDFALEVEDEAKKKLKEFALKLAKEAGLDVAEVEAIFEKHKNSSLSAIASALIEYFRSKGKEEEAEKILKKHDELKEEINKKVSEKIKELK
B4: traf2_out_16_177_1458 (protein)
chain: ELDRVMDRLVILSLIRRAALEIVRSNSPEAERYLAEARAEAEAAGDEEGLARIARIEELAAQNTPEARAELRALAAEAQREAQRLANEAERLIRERAAAE
B5: traf2_out_20_38_2035 (protein)
chain: SEEEEEEEKLEEIIEVANEAYDEYMAWIAERKAAGKTVEEIAEEAKEEVKELLSKVGLEEEAEILIEDIDRALSSPDAERLIARTLARAVALVKQKELNK
B6: traf2_out_20_38_2034 (protein)
chain: SMEEEEEEKLEEIIEVANEALDKYEAEIAKWKAEGKTVEEIAEEAKKKVKELLSKVGLEEEAKILIEEIDLALSSPDAERLIARTLARAEALVKQKELNE
B7: traf2_out_1_71_1752 (protein)
chain: SPEAEKAEKALEDMAKSIAEGMKTEEALERYLEAFRNHIKRVKALAKANKDDEAVKAGSIADLNLEAELLEKIAKYVDEESKKKLEELAKEAKKAAEEIK
B8: traf2_out_13_95_1034 (protein)
chain: SRELAEKIMEIADEAEEKILKLLEEKSKELADDPEMVKVLEEARRLALTRGVNEAIHLLREASERFPEYKEELDKLIEEIEKIREEAGKKVAELIKEEEE
B9: traf2_out_20_38_2036 (protein)
chain: SMEEEEEEKLEEIIRVANEAYDAYEAEIAALKAAGKTVEEIAAIAKERVRELLSKVGLEEEAEILVEDIDLALSSPEAERLIARILARAEAKVKQKELNE
B10: traf2_out_20_38_2022 (protein)
chain: SEEEEEKKKLEELVKVANEAYDEYTARFAEWKAAGKTVEEIAEEVKERIRELLTAAGLEEEAEILIEEVDLALKSPEAERLLVRTLARAVALVHQKELQK
B11: traf2_out_13_95_1078 (protein)
chain: SAEANKKIMEIADEMLEKSLKILKELSKKVADNPEMKAAVEEAIHLAETQGINAAIHLLEKLSEANPEYKELLDEAIKKLKEIKEEAGKKVAEILKEEKE
B12: traf2_out_11_155_677 (protein)
chain: EKKREINNALVDEMAAIDDATRAALDAIVDAAAAAHPEHAAALRAARDATRPYPGSSRGRALAALFRELGLEDYAAQVEALLAAAQKEKNAALKAHEAKL
B13: traf2_out_20_3_2096 (protein)
chain: EELKKELEKALEEAEKLIKEAIKLADEETAKKLKELLKKLKEAKELPLDDQLVELSEVRRELLELAEKAKKEGKEELAKILEEAADKINRAMNLAYKIIE
B14: traf2_out_17_178_1700 (protein)
chain: SKEEIRKKISELTDELIDHADRYGTALLARLRAEGVLSPEELAALDAALASGSNRTLLATAEELIPRSAASPETRALLAEWRAETREIAKKIAEAYEKYE
B15: traf2_out_18_167_1855 (protein)
chain: EEELKKKLEEATDELVKLSEVKRLARTALQLLETDPAAFPAAKAALIAALRAHGELAHLADRLEAAPPEEQPAVLEEIVEEAQRLANEKYKEIEELRKKL
B16: traf2_out_5_63_2338 (protein)
chain: SEREELTALAREADRAVRAILEALKAGKREEARKLVEEVAKDPELLRTAIGIARAELKYYSLQPEKKEEEKIAKELLKLLEEAAKRREEEERREREEALA
B17: traf2_out_17_178_1715 (protein)
chain: TKEAARAEISAATDEMIDLAEAAAARLLAIAEAEGSLSPEELAELRRARRLGSARTTRALMRRAIPRSPSAAEVQALLDDFEKRYAELSKKIAEALKKYE
B18: traf2_out_15_180_1332 (protein)
chain: MTEEELEKRIELVAEVADEADERVREELAAAGVTSPEHLALARSGVRAVITHVFAGWEEEAEEVEEIVAARLPEELRPLFRRLVEEARRRAEEALERLKK
B19: traf2_out_6_3_2529 (protein)
chain: SEEKLREDARTILENMGITTAEQLLRLVKAEVNAVKQLVSRPDVDRADLAGARSVLALTRAMVEVAAETLPSLTPEQAEEALALIDETEKLVEKREKELE
B20: traf2_out_6_3_2519 (protein)
chain: MEESLREDARTVLKNMGITTAEQLLRLVKAEVNAVKKLVSRKDVDRADLAGAESVLALTRAMVEVAAEELPDLTEEQKAEMLELIEEAEKLVEEKRKELE
B21: traf2_out_6_3_2518 (protein)
chain: MEESIRRDAAKVLENMGITTAEQLLRLVKANVNAVKKLVSRKDVDRADLAGAESVLNLTRAMVEVAAETLPDLTEEQKAEMLALIEEARELVEKKRKELE
B22: traf2_out_20_3_2058 (protein)
chain: SELDEEIEKKTKELEKKLAELAKLLPPEEAAELAKAWAEVKKAAKEGLEEFLIAVSKLRRLLLELSEEARARGDEKTAKLLEEAAEIAQEIAHLIYKKIE
B23: traf2_out_1_158_906 (protein)
chain: STAVNTLYAVATSIADVYAELAKERGLEKAAALLEKLKEDIKELYEKNKNASLEEFAKKVLELIEEKEKESESLPEEDKALVDIAFRQIKSGVEQVVKLA
B24: traf2_out_16_177_1453 (protein)
chain: ELDRLMDRLVILSELRRAALLAVEGRGDEYREHLARARELAEEAGDEEALALADRIEALIAENTPEAKEELKKLAEELQKEAQKLALEAEKLIKERAKEE
B25: traf2_out_11_169_827 (protein)
chain: EEAEKNRKINDKALELEDKAKKEFKEFVLKLAKEDGLDVEEIKKIFEENKNKSLSAQAAAVIEYFKSKGKEEAAKKVLEKYEELKEKINKEVTAFIKELE
B26: traf2_out_11_155_748 (protein)
chain: EERRKLLQEMNDKITELFDKAREEALKIAEEAAKKHPEHAEEIKKKIEETKGFSYRSFILSMIELFEELGLEEEAKKLKELLEKTQKEANKIVQETEKKL
B27: traf2_out_20_3_2118 (protein)
chain: EELEEELEKELEEALKLLKEAAKLADKKTAKKLEKLAKRLKESRKLSPSDRLVVVSEVRREVRRLRLEAEKKGDKKLAKVLDEAAEELNRAANLLMKIIE
B28: traf2_out_13_95_1130 (protein)
chain: SRETAEKIMEIADEMLDKVLEILKELLKKFEKAGVGVEEIKEAIYLAEHQSINEAIKLLEELAKKYPEFKEELNKAIEEIKKLRREAGKKVAEILKEEKE
B29: traf2_out_11_79_936 (protein)
chain: EEKRQELLKKLEEALKLLKELLEKMKAGTISEEERKEMLDEIERLLQRAAQLALELGLSDTLVEISEAKRHVRLAYSGDLEALEKAIKELEEAIKLVEEA

Molecular target: T1, TRAF2, Q12933
Assay: median log2 fold change of GCK-ALFA target abundance (FLAG IP / Myc IP barcode read proportion) (log2 ratio); each designed protein is fused to an ALFA-tag nanobody in HEK293 cells to bring the named protein to FLAG-tagged glucokinase (GCK); Myc marks an untargeted standard; higher = target protein stabilised (more abundant)
Details: target protein: 3xFLAG-MCP-GCK-ALFA reporter; HEK293 landing pad (RPLP)
How it was run: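 The readout is target abundance, the per-binder median log2 ratio of FLAG to Myc barcode read proportions. It came from HEK293 landing-pad cells carrying a recombined ALFA-nanobody-fused binder library, induced with 2 μg mL^−1 doxycycline and transfected with a plasmid for a FLAG-tagged target and a Myc-tagged standard. After 48 h, lysates were immunoprecipitated with anti-FLAG and anti-Myc, and circular RNA barcodes were reverse transcribed, amplified and sequenced. Each barcode needed a proportion of at least 10^−7 in both replicates and each binder at least 3 barcodes per replicate, a pseudocount of 10^−6 was added, and the replicates were pooled.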

Row | Binder | median log2 fold change
1 | B1 | -1.3
2 | B2 | -0.996
3 | B3 | 0.0801
4 | B4 | -0.327
5 | B5 | -1.16
6 | B6 | -0.126
7 | B7 | -0.948
8 | B8 | -0.375
9 | B9 | -1.27
10 | B10 | -0.885
11 | B11 | 0.00315
12 | B12 | -0.00384
13 | B13 | 0.177
14 | B14 | 0.0128
15 | B15 | 0.405
16 | B16 | 0.165
17 | B17 | -0.171
18 | B18 | -0.0893
19 | B19 | -0.16
20 | B20 | -0.45
21 | B21 | -0.905
22 | B22 | 0.144
23 | B23 | 0.0998
24 | B24 | -0.267
25 | B25 | -0.542
26 | B26 | 0.302
27 | B27 | 0.107
28 | B28 | -0.433
29 | B29 | 0.397

From the supplement of paper PMC12632987
